Screening results deposited in PubChem by National Center for Advancing Translational Sciences (NCATS).
HPGD block – inhibitors of human 15-hydroxyprostaglandin dehydrogenase (HPGD). AID 894. Potency, µM, for the others: at the top dose activity change, negative = inhibition, usual class: inhibitors. purified HPGD, NADH fluorescence kinetic, PGE2 substrate. 150,000 tested, 4.3% active; active = well fitted inhibition curve with a large enough effect, not every such curve was filed as active; inconclusive = small, poorly fitted or top-dose-only effect, or another doubt; inactive = no such curve, though single readings can be large or run the other way; also: potency is read from the fitted curve at half-maximal effect
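NADH formation kinetics: reaction with 30 uM PGE2 and 1 mM NAD+ (final), 20 nM enzyme, Tris-HCl pH 8 with Tween 20, after 15 min compound preincubation at room temperature. Fluorescence change, last versus first of five reads.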
IMPase Li inh – cell-permeable IMPase inhibitors with lithium potentiation. CHO-M1 cells, IP1 TR-FRET (IP-One), carbachol + lithium. Potency, µM (titrated, usually from 59.4 µM), inactives show at the top dose activity, negative = IMPase inhibition, actives largely listed as inhibitors. 210,000 tested, 0.35% active. AID 1457;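 also: IP1 builds up when IMPase is blocked and the TR-FRET signal falls; potency is read from the fitted curve at half-maximal effect; plate controls were basal vehicle for no effect and high inhibitor control for full effect; nearly all actives have a fitted effect of over 50% in size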
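CHO cells stably expressing M1 receptor (2000/well, cultured 16–30 h) treated 30 min at 37C with compound plus low lithium. Cytosolic IP1 by TR-FRET (665/620 ratio and 620 channel) after 10 min lysis; AC50 by Hill fit.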
NPSR antag – neuropeptide S receptor (human) antagonism, cAMP. Q6W5P4. CHO-NPSR cells, cAMP TR-FRET, antagonist mode. Potency, µM (series often up to 38.3 µM), for the others: top-dose activity change, negative = inhibition, usual class: inhibitors. 220,000 tested, 1% active. AID 1461; also: potency is read from the fitted curve at half-maximal effect; nearly all actives have a fitted effect of over 50% in size
ALDH1A1 block – inhibitors of human aldehyde dehydrogenase 1A1; 220,000 tested, 7.3% active; Potency, µM (doses to about 75.3 µM), inactives show at the highest dose activity, negative = inhibition, most hits filed as inhibitors; Purified ALDH1A1, NADH fluorescence, propionaldehyde substrate; P00352; active = well fitted inhibition curve with a large enough effect, not every such curve was filed as active; inconclusive = small, poorly fitted or top-dose-only effect, or another doubt; inactive = no such curve, though single readings can be large or run the other way;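 also: potency is read from the fitted curve at half-maximal effect; plate controls were no enzyme wells and a reference inhibitor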
Target sequence (P00352 whole entry, looked up): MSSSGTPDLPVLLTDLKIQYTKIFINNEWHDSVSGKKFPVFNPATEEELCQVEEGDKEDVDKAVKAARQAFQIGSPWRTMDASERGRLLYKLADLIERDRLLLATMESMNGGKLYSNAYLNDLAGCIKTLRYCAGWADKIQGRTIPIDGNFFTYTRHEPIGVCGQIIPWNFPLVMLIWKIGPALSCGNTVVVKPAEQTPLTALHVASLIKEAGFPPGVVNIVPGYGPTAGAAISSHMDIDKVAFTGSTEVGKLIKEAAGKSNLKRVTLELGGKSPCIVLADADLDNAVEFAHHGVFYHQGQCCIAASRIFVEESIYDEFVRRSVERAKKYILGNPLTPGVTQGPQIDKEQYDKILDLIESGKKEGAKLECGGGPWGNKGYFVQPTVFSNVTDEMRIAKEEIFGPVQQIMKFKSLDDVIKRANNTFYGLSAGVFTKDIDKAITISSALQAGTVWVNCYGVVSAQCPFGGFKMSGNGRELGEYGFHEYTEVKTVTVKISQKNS
PNC assembly inh – blocks assembly of the perinucleolar compartment; PC3M PTB-GFP, PNC prevalence imaging, 16 h; hits give low values; 140,000 tested, 3.1% active; activity change (PNC), negative = inhibition, % at 10 µM; AID 2417;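 active = readout at or below -70, meaning at least 70% loss of cells showing the perinucleolar compartment, a nuclear body marking cancer cells; inconclusive = readout between -30 and a set limit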;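 also: plate controls were DMSO wells for no effect and camptothecin positive control wells for full effect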
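PC3M cells stably expressing PTB-GFP, 750–1000 cells/well, treated 16 h at 37 °C with compound (23 nl of library stock), in duplicate. After paraformaldehyde fixation and Hoechst stain, imaged at 20x; PNC prevalence scored by image analysis.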
IMPase inh – IMPase inhibition in cells; P97697; CHO-M1 cells, IP1 accumulation, HTRF TR-FRET ratio; inhibition (IP1 accumulation), % at 46.1 µM; 120,000 tested, under 10 active; AID 901; active = well fitted curve in the direction sought with a large enough effect in the signal ratio, not every such curve was filed as active; inconclusive = small, poorly fitted or top-dose-only effect, or a change in a side signal; inactive = no such curve, though single readings can be large or run the other way; the % refers to the signal ratio;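 also: cells stimulated with carbachol in lithium chloride buffer; plate controls were DMSO basal wells for no effect and reference inhibitor wells for full effect; higher means more IMPase inhibition seen as more IP1 and lower FRET ratio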
Target sequence (P97697 whole entry, looked up): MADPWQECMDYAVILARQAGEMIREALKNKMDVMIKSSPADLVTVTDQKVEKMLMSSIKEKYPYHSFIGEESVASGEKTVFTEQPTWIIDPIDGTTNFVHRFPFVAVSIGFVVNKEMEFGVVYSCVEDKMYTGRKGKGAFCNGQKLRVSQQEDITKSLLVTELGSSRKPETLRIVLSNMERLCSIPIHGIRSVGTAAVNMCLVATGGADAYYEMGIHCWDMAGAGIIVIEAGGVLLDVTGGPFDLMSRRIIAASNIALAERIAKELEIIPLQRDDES
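CHO-M1, 2000 cells/well, cultured 16–30 h; cpd up to 46 uM; carbachol (50 uM solution, stimulation buffer w/ 50 mM LiCl, pH 7.4), 30 min 37C; IP-One TR-FRET, 10 min RT; Ex 320/Em 665, 620; Hill-fit AC50.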
* marks the source's active call; other numbers are inactive results; ? = inconclusive; . = no result given; [ ] = another dose, or the depositor's remark. Compounds with a hit are over-represented: about 11% of the library has one in this group of screens. Unless noted, calls follow the shape of the dose curve; as a rule, active = well fitted curve in the direction sought with a large enough effect; inconclusive = small, poorly fitted or top-dose-only effect, or another doubt; inactive = no such curve, though single readings can be large; an effect the other way counts as inactive or inconclusive. Unless noted, % is scaled to controls: 0 for no effect and ±100 for the full control effect.

SMILES	HPGD block	IMPase Li inh	NPSR antag	ALDH1A1 block	PNC assembly inh	IMPase inh
O=C(CS(=O)CC(=O)N(c1ccccc1)C(C(=O)NC1CCCC1)c1cccs1)Nc1ccc(F)cc1 (stereo not drawn)	-2%	-5%[38.3 µM]	-4%[46.1 µM]	9%	19	-2[1.84 µM]
Cc1ccc2[nH]cc(CCNC(=O)CN3C(=O)c4ccccc4C3=O)c2c1	?	16%	4%	?	17	.
O=C(O)CCNS(=O)(=O)c1ccccc1C(F)(F)F	.	2%	17%	3%	.	.
O=C(O)c1ccc(CNC(=O)c2ccccc2NC(=O)c2ccc([N+](=O)[O-])cc2)cc1	.	5%	5%	-4%	.	.
COc1ccc(C(=O)c2c[nH]c(C(=O)NCC3CCCO3)c2)cc1 (stereo not drawn)	2µM*	-3%[38.3 µM]	-4%[46.1 µM]	?	19	7
O=C(c1cc(-c2cccs2)on1)N1CCCc2ccccc21	-11%	17%[38.3 µM]	-17%[46.1 µM]	14µM*	-24	1
Cc1ccc(CNC(=O)COC(=O)CCCOc2ccc(Cl)cc2Cl)cc1	16µM*	-9%	3%	11%	45	.
CC(=O)N(c1ccccc1)c1c(F)c(F)c(F)c(F)c1F	-4%	3%[38.3 µM]	-20%[46.1 µM]	-4%	-22	-2
Cc1nn(C)c2ncc(C(=O)c3cc(F)ccc3O)cc12	-19%	15%[38.3 µM]	-9%[46.1 µM]	7%	-8	2
COc1ccc(N=C2C(=Nc3ccc(OC)cc3)N(c3ccccc3)C(=S)N2C(=O)c2ccc(Cl)cc2)cc1	-14%	-1%	-6%[46.1 µM]	?	-100*	-8
O=S(=O)(NCc1ccc(Cl)cc1)c1cccc2cccnc12	.	.	-3%	.	.	.
CC(=O)c1ccc(NC(=O)CSc2nnc(Cc3cccn3C)n2-c2ccc(F)cc2)cc1	1%	4%[38.3 µM]	-25%[46.1 µM]	13µM*	?	9
CCCOC(=O)c1c(-c2ccc(C)cc2C)csc1NC(=O)C1C2CCC(O2)C1C(=O)O (stereo not drawn)	22µM*	-2%	-36%	?	-12	.
COC(=O)c1cc2sc(Cl)cc2n1CC(=O)Nc1ccc(OC)c(OC)c1OC	-4%	14%[38.3 µM]	?	-3%	45	8
CCCCNS(=O)(=O)c1ccc2nc(SCC(=O)N3CC(C)OC(C)C3)[nH]c2c1 (stereo not drawn)	16µM*	14%[38.3 µM]	-10%[46.1 µM]	?	-11	-11
c1ccc(C[n+]2cccc3c4ccccc4ccc32)cc1	?	25%[38.3 µM]	3%[46.1 µM]	?	30	16
O=S(=O)(N/N=C1/CC(c2ccccc2)Oc2ccccc21)c1ccc(Br)cc1 (stereo not drawn)	-18%	22%[38.3 µM]	?	22µM*	?	3
CN(c1ccc(C(=O)Nc2nccs2)cc1)S(=O)(=O)c1ccccc1	8.9µM*	12%	?	17%	-17	14
COc1cccc(OCc2nnc(SCC(=O)NCc3ccco3)n2C)c1	-8%	-2%[38.3 µM]	-5%[46.1 µM]	8%	7	-6
CC(=O)c1ccc2c(c1)C1C=CCC1C(C(=O)O)N2 (stereo not drawn)	.	13%	-8%	?	.	.
CC(=O)OCC1O[C@@H](O[C@@H]2C[C@H]3C(C)(C)[C@H](OC(C)=O)CC[C@]3(C)[C@H]3CC[C@]45C[C@]4(CC[C@H]5[C@@H](C)C[C@@H](O)[C@H](O)C(C)(C)O)[C@@]32C)[C@H](O)[C@@H](O)[C@@H]1O (stereo partly drawn)	-13%	20%	?	-6%	-115*	.
O=C1CC(NCCC2=CCCCC2)C(=O)N1c1cccc(Cl)c1Cl (stereo not drawn)	-15%	-17%[38.3 µM]	-18%[46.1 µM]	5.6µM*	-12	4
COc1ccc(OC)c(NC(=O)CSc2nnc(-c3ccco3)n2-c2ccc(C(=O)O)cc2)c1	?	16%[38.3 µM]	-14%[46.1 µM]	25µM*	?	7
CCOC(=O)N1CCC(N2C(=O)c3ccc(C(=O)O)cc3C2=O)CC1	-8%	26%[38.3 µM]	-1%[46.1 µM]	4%	29	-11
CCC(Sc1nc2cc3c(cc2c(=O)n1Cc1ccco1)OCO3)C(=O)Nc1ccccc1OC (stereo not drawn)	-16%	-19%[38.3 µM]	-10%[46.1 µM]	1.1µM*	22	8
SMILES	HPGD block	IMPase Li inh	NPSR antag	ALDH1A1 block	PNC assembly inh	IMPase inh
Cc1nnc(SCC(=O)OC2CC(C)CCC2C(C)C)[nH]c1=O (stereo not drawn)	-6%	11%[38.3 µM]	6%[46.1 µM]	?	-3	-7
COc1ccc(N2Cc3ccccc3C2=NC(=O)c2ccc(C)cc2)cc1OC	.	10%	-30%	?	.	.
CCn1c(C)c(CS(=O)(=O)c2ccccc2)[nH]c1=O	.	3%	4%	22µM*	.	.
CCOC(=O)c1ccc2nc3c(cc2c1)CCS3	-27%	9%[38.3 µM]	-5%[46.1 µM]	?	-1	0
Cc1ccc(-c2nnc(N3CCN(C(=O)COc4ccccc4)CC3)c3ccccc23)cc1	-18%	37%[38.3 µM]	?	28µM*	53	7
O=C(O)c1ccccc1C(=O)Nc1ccc(S(=O)(=O)Nc2nccs2)cc1	-13%	-1%	.	-1%	.	-4[20.6 µM]
COCCNC(=O)/C(C#N)=C\c1ccc(CNS(=O)(=O)c2ccc(C)cc2)o1	.	4%	-12%	-15%	.	.
COC(=O)[C@H]1[C@H](C(=O)OC)[C@@H](C(=O)OC)N(c2ccc(OC)cc2)[C@@H]1C(=O)OC	2%	-7%	-2%	4%	12	.
Cc1cc(C)c2cc(CN(Cc3ccco3)C(=S)NCC3CCCO3)c(=O)[nH]c2c1 (stereo not drawn)	.	19%	17%	25µM*	.	.
CCC1CCCCN1C(=O)CSc1nc2ccsc2c(=O)n1Cc1ccccc1 (stereo not drawn)	-14%	4%[38.3 µM]	?	?	9	0
CCOC(=O)c1c(NC(=O)CSc2n[nH]c(CNc3ccccc3)n2)sc(C)c1C	-16%	16%	-33%	1%	-16	0
C=CCn1c(SCCN2C(=O)c3ccccc3C2=O)nc2scc(-c3ccccc3)c2c1=O	-16%	8%[38.3 µM]	13µM*	4%	19	-4
CSc1cccc(NC(=O)Cn2cccc2)c1	14µM*	-21%[38.3 µM]	7%[46.1 µM]	0.63µM*	-8	-8
Cc1cc2cc(NC(=O)c3ccco3)ccc2[nH]1	?	5%[38.3 µM]	-4%[46.1 µM]	22µM*	?	-10
COc1ccc(-n2c(C)nc3cc(C(=O)NCc4ccco4)ccc32)cc1	8.9µM*	7%[38.3 µM]	-9%[46.1 µM]	?	16	5
COc1ccc(N)cc1-n1c(C)ccc1C	.	16%	-5%	14µM*	.	.
Cc1nn(C)c(C(=O)NNC(=S)NCc2ccco2)c1Cl	35µM*	19%	9%	1%	232	-11
O=C(CN1CCCCC1)Nc1ccc(Br)cc1[N+](=O)[O-]	.	0%	-2%	-15%	.	.
Cc1ccn2c(CCc3nnc4cc(C)ccn34)nnc2c1	-1%	1%	.	6%[13.5 µM]	.	.
COc1cccc(C(=O)COC(=O)C(C)N2C(=O)c3ccccc3C2=O)c1 (stereo not drawn)	-17%	8%[38.3 µM]	-16%[46.1 µM]	-15%	-28	6
COc1ccc(OCC(=O)N2c3ccc(C)cc3C3CN(C)CCC32)cc1 (stereo not drawn)	.	5%	1%	11%	.	.
C=CCN1C(=O)/C(=C\c2cc(Br)c(OCc3ccccn3)c(OC)c2)SC1=S	.	20%	?	0.28µM*	.	.
O=C(Nc1ccc2c(c1)OCO2)[C@@H]1[C@@H]2C(=O)N(C3CCCCC3)C(=O)[C@@H]2C2c3ccccc3C=CN21 (stereo partly drawn)	-10%	28%[38.3 µM]	-19%[46.1 µM]	11µM*	15	-6[1.84 µM]
